Here are results for 40 compounds from PubChem BioAssay (NCI).

Compounds without any hit were thinned out: in the full panel of roughly 79,000, 15% have a hit. Unmarked numbers belong to inactive results. The source made the active and inactive calls. Rule as the data show it: active = growth inhibition above about 70%; inactive = the rest.

The nature of the experiment: NCI Yeast Anticancer Drug Screen. Data for the rad50 strain (AID 155).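 Also: 0% = growth of vehicle-only cultures of the same strain.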 The settings on record: S. cerevisiae rad50 strain growth inhibition; at 50.0 µM; active compounds read high. In a few lines:
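Inhibition values express reduced yeast growth in compound-treated cultures relative to vehicle-treated controls.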
For `Cc1cc(N=C2C=CC(=O)C=C2)ccc1O`, the growth inhibition is 40.5%.
To `CCCCOc1ccc([N+](=O)[O-])cn1` belongs 20.8%; to `CCCCCCCCCc1ccc(COCCCC)cc1`, 21.9%.
The same measure for `CC(C(=O)C(=O)Nc1ccc(Cl)cc1)C(=O)c1ccc(Cl)cc1` (stereo not given): 1.25%; for `[N-]=[N+]=Nc1ccnc2c(C(F)(F)F)cccc12`: -19.9%; for `CCCC(=O)Oc1ccc2ccccc2c1`: 7.65%.
The same measure for `COc1ccc(OC)c2c(Nc3ccc(S(=O)(=O)O)c4cc(S(=O)(=O)O)cc(S(=O)(=O)O)c34)cc(C)nc12`: 2.5%; for `CCOC(=O)c1ccc(NCc2cccc([N+](=O)[O-])c2)cc1`: 10.2%; for `Cc1ccc([N+](=O)[O-])cc1Br`: 0.3%.
Turning to `C#CCOC(=O)C(N)CS` (stereo not given), the growth inhibition was -6.95%.
The same measure for `O=C(Nc1ccc(C2=NCCN2)c(O)c1)c1ccc(C(=O)Nc2ccc(C3=NCCN3)c(O)c2)cc1`: 32.6%; for `C1CCCC(N2N=NC3C4CC(C5N=NN(C6CCCCCC6)C45)C32)CC1` (stereo not given): 12.8%.
To `CC(CN(C)C)CN1c2ccccc2Sc2ccccc21` (stereo not given) belongs -6.7%.
On to `COc1cc2c(cc1OC)C(=O)C1(CO)COC(=O)C1C2` (stereo not given), for which the growth inhibition is -7.7%.
The same measure for `O=[N+]([O-])c1ccc(/C=N/C(/N=C/c2ccc([N+](=O)[O-])cc2)c2ccc([N+](=O)[O-])cc2)cc1`: 8.05%.
To `CN(C)c1cc(N(C)C)c2cc(C#N)ccc2n1` belongs 15.4%; to `Nc1nc(=S)c2[nH]cnc2[nH]1`, -19.6%; to `Cc1c(C)c2cc(Br)ccc2[nH]c1=O`, 18.9%.
Take `Nc1ccccc1SC(CC(=O)c1ccccc1)c1cccc([N+](=O)[O-])c1` (stereo not given): the growth inhibition was -31.1%.
To `COc1cc(/C=N\N=C(/C)c2ccc(C)cc2C)cc(OC)c1OC` belongs 21.4%; to `COC(=O)CCC(=O)CN1C(=O)c2ccccc2C1=O`, 14.8%; to `C[N+](C)(Cc1cccc(Cl)c1)c1nnn[n-]1`, -9.75%.
The same measure for `COc1ccc(C(=O)/C=C/c2c[nH]c3ccccc23)c(O)c1`: 15.8%.
The same measure for `COc1ccccc1/C=N/Nc1ccc([N+](=O)[O-])cc1[N+](=O)[O-]`: 6.45%; for `O=C(OCc1ccccc1)c1ccccc1`: 18.9%; for `CCCCCCCCN1COC2CCc3ccccc3C21` (stereo not given): 93.5% (active).
As for `COC1OC(CO)C(O)C(NC(=O)[C@H](Cc2ccc(O)cc2)NC(=O)OCc2ccccc2)C1O` (stereo not given in full), the growth inhibition is 8.6%.
Turning to `CCCCCCCCCCC/C=N\[N+](C)(C)C`, the growth inhibition was 98.3% (active).
As for `O=C(O)c1c2c(nc3ccccc13)CCC2`, the growth inhibition is 2.55%.
To `O=c1cc(-c2ccc(O)cc2)oc2cc(O)cc(O)c12` belongs 5.85%; to `CC(=O)Oc1ccc(C2(c3ccc(OC(C)=O)cc3)C(=O)Nc3ccccc32)cc1`, -11.2%.
For the compound `OC1CCCCC2CC2C1O` (stereo not given), the growth inhibition was 9.25%.
To `NC(=O)N1CCCC1=O` belongs -18.4%; to `O=C1CC2C3CC4(OCCO4)C4C3CC2C14` (stereo not given), 8.25%; to `COc1cc(NC(C)CCCN)c2nccc(C)c2c1` (stereo not given), 16.2%.
To `O=C1NC(=O)C(c2ccc(C(=O)O)cc2)N1` (stereo not given) belongs -12.8%; to `OCc1ccccc1F`, -42.4%; to `NS(=O)(=O)c1ccc(NC(=O)Nc2cccc(Cl)c2)cc1`, 1.35%.
The same measure for `Cc1ccc(C)c(NC(=O)Oc2ccc(Cl)cc2Cc2ccccc2)c1`: 5.35%; for `S=c1[nH]ncn2nc3ccccc3c12`: 0.15%.
